Reference: PubChem BioAssay AID493168 (National Center for Advancing Translational Sciences (NCATS), 2011)
Records with an inconclusive call do not appear. Active and inactive are the calls of the source. Calls follow the shape of the dose curve; as a rule, active = well fitted inhibition curve with a large enough effect; inconclusive = small, poorly fitted or top-dose-only effect, or effect the other way; inactive = flat fitted curve, though single readings scatter.
Also: nearly all actives have a fitted effect of over 55% in size.
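For activity change, negative = inhibition in this document: plate controls were DMSO wells for no effect and full inhibition by NEM control for full effect.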
Potency is read from the fitted curve at half-maximal effect.

The compounds below were run against Ubiquitin carboxyl-terminal hydrolase 2 (Homo sapiens) (UniProt O75604) (assay: Confirmation Assay for Inhibitors of Ubiquitin-specific Protease USP2a Using CHOP2 as the Reporter). Conditions: USP2 core, Ub-CHOP2 coupled reporter fluorescence; series mostly up to 38.3 µM; activity change, negative = inhibition: at the top concentration.
Chain of Ubiquitin carboxyl-terminal hydrolase 2 (Homo sapiens) (O75604 whole entry, looked up): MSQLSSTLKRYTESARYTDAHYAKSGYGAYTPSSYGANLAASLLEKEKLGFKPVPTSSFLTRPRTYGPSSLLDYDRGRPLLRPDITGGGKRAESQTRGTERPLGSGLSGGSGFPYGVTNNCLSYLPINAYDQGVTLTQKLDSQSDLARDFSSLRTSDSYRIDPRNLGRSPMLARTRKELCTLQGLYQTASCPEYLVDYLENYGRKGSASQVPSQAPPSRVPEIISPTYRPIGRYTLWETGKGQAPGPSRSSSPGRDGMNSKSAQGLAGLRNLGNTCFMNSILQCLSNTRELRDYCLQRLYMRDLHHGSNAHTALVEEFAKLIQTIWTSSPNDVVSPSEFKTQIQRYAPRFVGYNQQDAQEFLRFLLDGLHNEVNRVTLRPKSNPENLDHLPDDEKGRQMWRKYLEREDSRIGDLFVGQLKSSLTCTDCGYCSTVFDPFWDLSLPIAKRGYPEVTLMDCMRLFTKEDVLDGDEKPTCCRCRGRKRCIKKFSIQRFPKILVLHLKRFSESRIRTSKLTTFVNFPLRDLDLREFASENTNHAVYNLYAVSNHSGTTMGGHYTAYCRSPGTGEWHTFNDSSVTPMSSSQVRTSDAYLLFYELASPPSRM
Outline: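 USP2 core (10 nM final) was preincubated with compound for 30 min at RT in Tris-HCl pH 8.0, CaCl2, beta-mercaptoethanol, CHAPS. Ub-CHOP2 and reporter substrate (25 nM final each) were added, and fluorescence (Ex 485/Em 531 nm) was read after 60 min.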
With Cc1c(NC(=O)C2CCCN2S(=O)(=O)c2ccc(Cl)cc2)c(=O)n(-c2ccccc2)n1C (configuration not stated) the “activity change, negative = inhibition” value was 7.2% (inactive).
In the case of CC1CCCC(NC(=O)C2N(CCCN3CCCC3)C(=O)C3C(C(=O)Nc4ccc(Cl)cc4)C4C=CC32O4)C1C (configuration not stated), the “activity change, negative = inhibition” value is reported as 0.321% (inactive).
For Cc1cc(C)c2c(N=CN(C)C)c(C(=O)N3CCN(c4ncccn4)CC3)sc2n1, the “activity change, negative = inhibition” value was -1.59% (inactive).
With O=C(OCc1nc2ccccc2[n+]([O-])c1C(=O)c1ccccc1)c1cccs1 the “activity change, negative = inhibition” value was -4.32% (inactive).
With O=C(O)CC1(CC(=O)Nc2ccc3ccccc3c2)CCCCC1 the “activity change, negative = inhibition” value was 4.41% (inactive).
In the case of CCN(CC)S(=O)(=O)c1ccc(Cl)c(NC(=O)COC(=O)c2c(C)noc2C)c1, the “activity change, negative = inhibition” value is reported as 9.62% (inactive).
CCCn1nnc(NC(=O)c2cccc(OCC(C)C)c2)n1 was tested, and the “activity change, negative = inhibition” value was 2.02% (inactive).
With CC(C)(C)C1CCC2(CC1)Nc1cccc3cccc(c13)N2 the “activity change, negative = inhibition” value was -4.19% (inactive).
In the case of N#CNC(=Nc1cccc(F)c1)SCc1cccc(F)c1, the “activity change, negative = inhibition” value is reported as -0.652% (inactive).
For COc1ccc(NC(=O)CN(Cc2ccccc2)S(C)(=O)=O)cc1, the “activity change, negative = inhibition” value was 4.08% (inactive).
In the case of O=C(Nc1nnc(-c2cccs2)o1)c1cccc(Oc2ccccc2)c1, the “activity change, negative = inhibition” value is reported as -18.2% (inactive).
With CCCCc1ccc(/C=C2/C(=O)ON=C2c2ccccc2)s1 the “activity change, negative = inhibition” value was -0.0359% (inactive).
FC(F)(F)C1=Nc2cccc3cccc(c23)N1 was tested, and the “activity change, negative = inhibition” value was -3.63% (inactive).
With Cc1ccc2oc(=O)c3cnn(CC(=O)NCCCOC(C)C)c3c2c1 the “activity change, negative = inhibition” value was 3.71% (inactive).
In the case of COc1ccc(C2CC(=O)N3CN(c4ccccc4F)CSC3=C2C#N)cc1OC (configuration not stated), the “activity change, negative = inhibition” value is reported as -2.34% (inactive).
For Nc1c(C(=O)NC2CC2)sc2nc3c(c(-c4ccco4)c12)CC/C3=C/c1ccco1, the Potency was 7.36 µM (active).
With CCOC(=O)c1c(NC(C)=O)sc2c1CCCNC2=O the “activity change, negative = inhibition” value was -2.31% (inactive).
For Cc1ccc(S(=O)(=O)Nc2ccc(N3CCOCC3)cc2)cc1, the “activity change, negative = inhibition” value was -0.804% (inactive).
In the case of CC(C)n1nc(C(=O)Nc2ccccc2N2CCOCC2)c2ccccc2c1=O, the “activity change, negative = inhibition” value is reported as 0.877% (inactive).
For COc1cccc(NC(=O)c2ccccc2-c2nc(-c3cccc(C)c3)no2)c1, the “activity change, negative = inhibition” value was 1.17% (inactive).
In the case of C=CC#CC[N+]1(CC#Cc2ccccc2)CCOCC1, the Potency is reported as 3.69 µM (active).
In the case of CC(=O)COc1ccc2c(-c3ccccc3)cc(=O)oc2c1, the “activity change, negative = inhibition” value is reported as 7.04% (inactive).
